Experimental data as given in a collection of fitness landscapes (doi:10.1016/j.celrep.2020.107928).
Whole data set: some 81,000 sequences, median “one-hybrid fitness for binding parS DNA” near -0.17, cut for the highest 2% near 0.51. Only a selection was taken, and the highest values are over-represented in it overall.

B1: Caulobacter ParB omega fusion; a variant is named by its letters at X, in order, B8GW30 (parent)
chain: MESVVVGEPGMSEGRRGLGRGLSALLGEVDAAPAQAPGEQLGGSREAPIEILQRNPDQPRRTFREEDLEDLSNSIREKGVLQPILVRPSPDTAGEYQIVAGERAWRAAQRAGLKTVPIMVRELDDLAVLEIGIIENVQRADLNVLEEALSYKVLMEKFERTQENIAQTIGKSXSHVANXMRLLXLPDEVQSYLVSGELTAXHARAIAAAADPVALAKQIIEGGLSVRETEALARKAPNLSAGKSKGGRPPRVKDTDTQALESDLSSVLGLDVSIDHRGSTGTLTITYATLEQLDDLCNRLTRGI

Variants of: B1
Assay: one-hybrid fitness for binding parS DNA (scaled: cognate 1, non-cognate 0); higher = stronger binding
Conditions: with parS DNA site
Outline: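 The reporter was HIS3, with the binding site 19 bp from the promoter, in E. coli USO used for bacterial one-hybrid selection of Caulobacter ParB libraries with four specificity codons randomised. Growth was on M9 lacking histidine, with 0.1 mM IPTG and 5 mM 3-AT, for 48 hours at 37°C. Illumina sequencing covered plasmids before and after selection; three replicate libraries were pooled and variants with under 10 reads dropped. A fitness score is the log change in variant-to-wild-type read ratio, rescaled to the cognate and non-cognate references.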

Variant | one-hybrid fitness for binding parS DNA
VPYR | ≤ 0.2
LEDT | ≤ 0.2
PHLT | ≤ 0.2
MREY | ≤ 0.2
RKCH | ≤ 0.2
RKDC | 0.923
RKYR | ≤ 0.2
RKNP | ≤ 0.2
RKDR | ≤ 0.2
RKCD | ≤ 0.2
RKDF | ≤ 0.2
RKYQ | 0.213
RKYC | 0.925
RKCC | 0.908
RKND | ≤ 0.2
RKNC | 0.806
IKIT | ≤ 0.2
LFDR | ≤ 0.2
IRTA | ≤ 0.2
MSDQ | ≤ 0.2
EAWR | ≤ 0.2
DRKV | ≤ 0.2
LAGW | ≤ 0.2

Variant | one-hybrid fitness for binding parS DNA
RPIL | ≤ 0.2
QIFK | ≤ 0.2
ANVG | ≤ 0.2
RTRQ | ≤ 0.2
RTLG | 1.02
RTRN | 0.396
RTHP | ≤ 0.2
RTLR | ≤ 0.2
RTHG | 1.01
RTLQ | ≤ 0.2
RTGM | 0.33
RTGG | 0.997
RTGH | ≤ 0.2
RTRG | 0.908
RTHN | 0.45
DCRS | ≤ 0.2
IAEG | ≤ 0.2
SAYT | ≤ 0.2
MHTF | ≤ 0.2
PSYT | ≤ 0.2
VTEN | ≤ 0.2
RTYG | 1.02
RTYQ | ≤ 0.2

Variant | one-hybrid fitness for binding parS DNA
NTYG | ≤ 0.2
HADL | ≤ 0.2
RIIK | ≤ 0.2
REPT | ≤ 0.2
RIPN | ≤ 0.2
RCPT | 0.604
RPPT | ≤ 0.2
RIPT | 0.549
RIIN | 0.379
RIPP | ≤ 0.2
RIIT | 0.715
YDNV | ≤ 0.2
FNSY | ≤ 0.2
TSTS | ≤ 0.2
SATQ | ≤ 0.2
RMWK | ≤ 0.2
RLRL | ≤ 0.2
KRHS | ≤ 0.2
PLTH | ≤ 0.2
RAQT | 0.894
RACN | 0.41
RAYT | 0.904
RAHT | 0.928

Variant | one-hybrid fitness for binding parS DNA
RAQM | 0.31
RAQF | 0.229
RAYM | 0.324
RAHM | 0.329
RACD | ≤ 0.2
RAHH | 0.26
RACT | 0.852
RAYR | ≤ 0.2
MLRS | ≤ 0.2
GTET | ≤ 0.2
SSAG | ≤ 0.2
DLPN | ≤ 0.2
DGPD | ≤ 0.2
NYGR | ≤ 0.2
SRPW | ≤ 0.2
LATK | ≤ 0.2
AQEG | ≤ 0.2
QIWY | ≤ 0.2
RASQ | ≤ 0.2
RAGQ | ≤ 0.2
RANN | 0.434
RART | 0.836
RAST | 0.911

Variant | one-hybrid fitness for binding parS DNA
RAND | 0.215
RASY | 0.459
RAGT | 0.92
RAGR | ≤ 0.2
RARF | 0.28
RARQ | ≤ 0.2
RANT | 0.907
PKYV | ≤ 0.2
APEG | ≤ 0.2
FICL | ≤ 0.2
GDRF | ≤ 0.2
VNRI | ≤ 0.2
QPAD | ≤ 0.2
QAKR | ≤ 0.2
PSVL | ≤ 0.2
PTYM | ≤ 0.2
RAWH | 0.223
RADT | 0.732
RALK | ≤ 0.2
RALT | 0.888
RADK | ≤ 0.2
RADR | ≤ 0.2
RAWN | 0.384

Variant | one-hybrid fitness for binding parS DNA
RAWT | 0.809
RALQ | ≤ 0.2
MCRN | ≤ 0.2
QVLP | ≤ 0.2
NHYR | ≤ 0.2
EVTS | ≤ 0.2
GHDR | ≤ 0.2
HVTM | ≤ 0.2
PTLD | ≤ 0.2
TYDN | ≤ 0.2
AAAL | ≤ 0.2
LNIY | ≤ 0.2
RMMS | 1.03
RCMS | 1.01
RIMS | 1.04
RLMD | ≤ 0.2
RPMS | ≤ 0.2
RLMN | 0.459
RCMP | 0.232
RMML | ≤ 0.2
RMMD | ≤ 0.2
RLMS | 1.04
RIMH | 0.264

Variant | one-hybrid fitness for binding parS DNA
RIMP | ≤ 0.2
THDG | ≤ 0.2
EQQR | ≤ 0.2
MVPW | ≤ 0.2
ASII | ≤ 0.2
PLHG | ≤ 0.2
GYPH | ≤ 0.2
CVTM | ≤ 0.2
RSMH | 0.245
RSMN | 0.402
RRMS | 0.704
RRMP | ≤ 0.2
RKMS | 0.876
RSMS | 0.994
RHMD | ≤ 0.2
RKMD | ≤ 0.2
RHMS | 0.966
RRMN | 0.4
RHMH | ≤ 0.2
RKMN | 0.372
